This is an account of results in PubChem BioAssay.

A number with no mark means an inactive call. Active and inactive are the calls of the source.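 Rule for the calls: active = inhibition above the hit cutoff set in the earlier primary screen (cut at about 27% in these data); inactive = the rest.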

Protein phosphatase methylesterase 1 (Homo sapiens), sequence (Q9Y570 whole entry, looked up): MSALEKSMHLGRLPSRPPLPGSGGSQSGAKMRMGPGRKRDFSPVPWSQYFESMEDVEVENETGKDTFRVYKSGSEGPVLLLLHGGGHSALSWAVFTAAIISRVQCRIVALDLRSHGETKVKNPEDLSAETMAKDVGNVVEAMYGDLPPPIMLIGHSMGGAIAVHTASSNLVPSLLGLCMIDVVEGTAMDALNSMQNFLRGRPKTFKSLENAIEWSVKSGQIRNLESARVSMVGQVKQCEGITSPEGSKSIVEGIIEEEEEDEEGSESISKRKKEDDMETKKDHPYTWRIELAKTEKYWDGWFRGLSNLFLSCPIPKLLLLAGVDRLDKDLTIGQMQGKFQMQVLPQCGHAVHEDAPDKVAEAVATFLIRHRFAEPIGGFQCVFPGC

The test addresses Protein phosphatase methylesterase 1 (Homo sapiens) (UniProt Q9Y570). The test is described as follows: human PME-1 methylesterase inhibition confirmation – biochemical, fluorescence polarization, FP-Rh probe, triplicate (AID 2171).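 Note: 0% = enzyme with DMSO and 100% = wells lacking PME-1.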 As to conditions: recombinant PME-1, FP-Rh probe fluorescence polarization; at 5.9 µM; active compounds read high. (In fluorescence polarisation assays a small probe gives low polarisation when free and higher when bound to something large.)
Turning to `N#Cc1ccccc1Cn1c(=O)n(-c2ccc(CC(=O)NCc3ccco3)cc2)c(=O)c2sccc21`, the inhibition (usually the relative decrease from the control value, in per cent) is 38.4% (active).

On to `COc1ccc(/C(C)=C2/SC(=S)N(CCC(=O)O)C2=O)cc1`, for which the inhibition was 4.27%.

For the compound `Cc1ccc2[nH]c(C)c(/C=N/Nc3nc4ccccc4s3)c2c1`, the inhibition is 41.1% (active).

Regarding `COc1ccc(-c2nc(-c3cccs3)c(-c3cccs3)[nH]2)cc1O`, the inhibition was 39.6% (active).

Consider `O=C(CN1CCN(S(=O)(=O)c2ccc(Br)cc2)CC1)N/N=C/c1cc([N+](=O)[O-])ccc1Cl`, for which the inhibition was 21%.

In the case of `O=C(CNc1ccc2ccccc2c1)N/N=C/c1cc2ccccc2nc1Cl`, the inhibition is 22.6%.

With `CCN1CCc2c(sc(NC(=O)Nc3ccc(Cl)c(Cl)c3)c2C(N)=O)C1`, the inhibition is 14.2%.

Turning to `COc1ccc(/C=N/NC(=O)c2cc3c(OC)ccc(OC)c3[nH]2)cc1O`, the inhibition is 37.8% (active).

In the case of `CCN(CC)S(=O)(=O)c1ccc(Cl)c(NC(=O)COC(=O)c2ccc(O)cc2)c1`, the inhibition is 24.9%.

Regarding `CC(=O)Nc1ccc(Nc2c3c4c(cccc4n(C)c2=O)C(=O)c2ccccc2-3)cc1`, the inhibition was 31.5% (active).

With `COc1ccc(NC(C(=O)Nc2cccc(C(C)=O)c2)c2ccccc2)cc1` (stereo not given), the inhibition is 36% (active).

For `CCOC(=O)c1ccc(NC(=O)Nc2ccc3c4c(cccc24)C(=O)N3CC)cc1`, the inhibition is 16.2%.

As for `Cc1ccc(-c2csc(-c3c[nH]c4ccccc34)n2)cc1`, the inhibition is 11.1%.

In the case of `Nc1c(C(=O)Nc2ccccc2)sc2nc(-c3ccco3)ccc12`, the inhibition is 59.5% (active).

In the case of `CN1C(=O)NC(c2ccccc2[N+](=O)[O-])C2=C1CCCC2=O` (stereo not given), the inhibition was 51.5% (active).

As to `O=c1ccc2ccc(Oc3ccc([N+](=O)[O-])cc3[N+](=O)[O-])cc2o1`, the inhibition was 25.6%.

In the case of `O=C1c2cccc3c([N+](=O)[O-])ccc(c23)C(=O)N1c1ccc(Cl)cn1`, the inhibition is 34.9% (active).

On to `O=c1[nH]c(N/N=C\c2ccc3c(c2)OCO3)nc2ccccc12`, for which the inhibition is 24.6%.

Turning to `Cc1cc(Nc2ccc(O)cc2)ccc1N`, the inhibition was 17.6%.

For the compound `Cc1cc(Br)ccc1N=C1NC(=O)CS1`, the inhibition was -3.07%.

On to `Cc1ccc(S(=O)(=O)N2CCN(C(=O)Cn3c(=O)cnc4ccccc43)CC2)cc1`, for which the inhibition was 25.8%.

On to `COc1ccc(-c2csc(NC(=O)Nc3ccccc3)n2)cc1`, for which the inhibition is 25.6%.

In the case of `COc1cc(/C=N/NC(=O)[C@H](Cc2c[nH]c3ccccc23)NC(=O)OCC(C)C)cc([N+](=O)[O-])c1O`, the inhibition is 35.9% (active).

On to `Oc1nc(Nc2cccc(Cl)c2)sc1/C=C1\C=Nc2ccccc21`, for which the inhibition is 26.6% (active).

With `C#CCN1c2ccccc2Sc2cccnc21`, the inhibition is 1.92%.

Regarding `Oc1ccc(/C=N/Nc2ccnc3cc(Cl)ccc23)c(O)c1`, the inhibition was 19%.

On to `O=C(Nc1ccc(-c2csc(Nc3ccc(Cl)cc3)n2)cc1)c1cccc(C(F)(F)F)c1`, for which the inhibition was -1.3%.

For `O=S(=O)(Nc1cc2nc3ccccc3nc2n1Cc1ccccc1)c1ccc(Cl)cc1`, the inhibition was 42.4% (active).

Turning to `C/C(=N\Nc1ccc(C(=O)O)cc1)c1ccc2c(c1)Nc1ccccc1S2`, the inhibition was 30.5% (active).

`CCCC(=O)NC(c1ccccc1Cl)c1c(O)ccc2ccccc12` (stereo not given): the inhibition was 58.5% (active).

Turning to `CCOc1ccc(NC(=O)Nc2ccc3c(c2)N(C)C(=O)CS3)cc1`, the inhibition was 14.8%.

`CCOc1ccccc1/C=C(\C#N)C(=O)Nc1cccc(C(=O)O)c1`: the inhibition is 5.46%.

Take `NNc1nc2cc3c(cc2s1)OCCO3`: the inhibition was 8.82%.

As to `COc1ccc(-c2cc(-c3c(O)c(OC)c4occc4c3OC)[nH]n2)cc1OC`, the inhibition is 12.9%.

`C=CCn1c(SCC(=O)N2CCCC2=O)nc2sc(CC)cc2c1=O`: the inhibition is 11.2%.

Consider `COc1ccc(/C=N\NC(=O)c2cc(O)c(O)c(O)c2)cc1COc1ccc(C(=O)OCC(C)C)cc1`, for which the inhibition is -24.1%.

On to `CCOC(=O)N1CC=C2C(C#N)=C(N)C(C#N)(C#N)[C@H](c3cccs3)C2C1` (stereo not given in full), for which the inhibition is 35.2% (active).

On to `CC1=Nc2ccccc2/C1=C\c1sc(Nc2ccc(C)cc2)nc1O`, for which the inhibition is 42.2% (active).

For `CCN(CC(=O)Nc1c(C(=O)OC)[nH]c2ccc(Cl)cc12)c1ccc2c(c1)OCO2`, the inhibition was 6.28%.

Turning to `CN=c1scc(-c2cccs2)n1/N=C/c1ccc(O)c(O)c1O`, the inhibition was 50.1% (active).
